Assay results reported in PubChem BioAssay (NCI).
The panel holds about 83,000 compounds, 20% with a hit somewhere; the sample as a whole holds those more often.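 Cells were grown in 96-well plates and exposed to the test compound at a single concentration for 48 hours; results are reported as percent growth, with values below 10 considered active.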 Values without a mark were called inactive. Activity calls are given as the source filed them.

Tested on: HL-60(TB) leukemia
Experiment: NCI-60 one-dose screen, 48 h (100 = growth as untreated, 0 = no growth, -100 = all killed)
Details: 10 µM unless noted

Row | SMILES | growth
1 | NC(N)=N/N=C(/c1ccccc1)c1ccccc1F | -47% (active)
2 | Nc1nc(N)c2cc(CNc3ccc(C(=O)NC(CC(=O)O)C(=O)O)cc3)ccc2n1 (centres undefined) | 19.4%
3 | c1ccc(CNc2ncnc3scc(-c4cccs4)c23)nc1 | 58.2%
4 | O=C(N=Nc1c(O)[nH]c2ccccc12)Nc1ccccc1Cl | 78.3%
5 | COc1ccc(/C=C2\COc3ccc(O)c(O)c3C2=O)cc1OC | -28.7% (active)
6 | C=C(C)C1CCC2(C(=O)O)CCC3(C)C(CCC4C5(C)CCC(O)C(C)(C)C5CCC43C)C12 (centres undefined) | -40% (active)
7 | Cc1cccc(-c2nc(Nc3ccc4ncsc4c3)c3ccccc3n2)n1 | 62.5%
8 | c1csc(-c2cn3nc(-c4c[nH]c5ccccc45)sc3n2)c1 | 7.07% (active)
9 | COc1ccc(C2C(N)=NNC2c2cccc(O)c2)cc1 (centres undefined) | 97.9%
10 | [N-]=[N+]=NCC1OC(n2cnc3c(NC(=O)Nc4ccccc4)ncnc32)C2OC(=O)CC12 (centres undefined) | 87.3%
11 | C/C(=C\c1cc(Cl)ccc1OCC(=O)O)[N+](=O)[O-] | 52.5%
12 | COc1ccc(NC(=O)CCl)cc1 | 69.8%
13 | O=C(CN1CCCCC1)Nc1ccc2oc(=O)ccc2c1 | 78.1%
14 | O=C(/C=C/c1ccc(Cl)cc1)c1ccc(Nc2nc(NCCO)nc(N3CCOCC3)n2)cc1 | 99%
15 | COc1cccc(NC(=O)c2sc3nc4c(cc3c2N)C(=O)CCC4)c1 | -2.55% (active)
16 | Cc1cn(C)cn1 | 116%
17 | CC1CN(CC(O)c2ccc(Br)cc2)CCO1 (centres undefined) | 85.4%
18 | O=C(Nc1cccc(C2=NCCN2)c1)c1ccc(N=Nc2ccc(C(=O)Nc3cccc(C4=NCCN4)c3)cc2)cc1 | 42.5%
19 | NS(=O)(=O)c1ccc(-n2ncc3c(SCc4ccccc4)ncnc32)cc1 | 88.1%
20 | CCc1nn2c(-c3cc(OC)c(OC)c(OC)c3)c(-c3cc(OC)c(OC)c(OC)c3)nc2s1 | 59.3%
21 | Oc1ccccc1/C=N/c1ccccn1 | 102%
22 | S=C(Cc1ccc2c(c1)CCCC2)N1CCOCC1 | 85%
23 | [N-]=[N+]=Nc1ncc(-c2ccc(C(F)(F)F)cc2)c(NC2CCCCCC2)n1 | -14.7% [100 µM] (active)
24 | NC(=S)N/N=C(/CCN1CCCC1)CC(C1=C(O)C2=CCCCC2OC1=O)c1ccccc1 (centres undefined) | 72.9%
25 | O=C(Nc1nc(-c2ccccc2)cc(-c2ccc(Cl)cc2)n1)c1ccncc1 | 110%
26 | C#Cc1ccc(-n2c(/C=C/c3cc(OC)cc(OC)c3)nc3ncccc3c2=O)cc1 | 68.1%
27 | O=c1oc2ccc(F)cc2c(=O)n1-c1ccc(Br)cc1F | -45.3% (active)

Row | SMILES | growth
28 | Cc1ccc(Cl)cc1NC(=O)c1cc2ccccc2cc1O | -49.5% (active)
29 | Cc1ccc(NC(=O)c2cc(NCc3cc(O)ccc3O)ccc2O)cc1 | 16.1%
30 | O=C(N1CCC(CN=c2cc3n(-c4ccc(Cl)cc4)c4ccccc4nc-3cc2Nc2ccc(Cl)cc2)CC1)N1CC1 | -73.3% (active)
31 | COC(=O)[C@@]12CC=C(C)[C@]3(C[C@H](c4ccoc4)OC3=O)[C@H]1C=C[C@@H](O)[C@@]2(O)C(=O)OC | 107%
32 | O=C(/C(Cl)=N/O)c1ccc(-c2ccccc2)cc1 | 69.2%
33 | CCOC(=O)C1=C(C(=O)c2ccccc2)C(c2cccc([N+](=O)[O-])c2)C(C(=O)c2ccccc2)=C(C(=O)OCC)N1 | 66.8%
34 | O=C(/C=C\c1ccccc1Cl)c1ccccc1 | 110%
35 | COC(=O)[C@]12CC[C@@H](C)[C@H](C)[C@@H]1C1=CC[C@@H]3[C@@]4(C)C(C=O)=C[C@@](C)(COC(=O)c5ccco5)[C@@H]4[C@H](O)C[C@@]3(C)[C@]1(C)CC2 | -21.9% (active)
36 | COc1cc(-c2nn(-c3ccc(Br)cc3)cc2C(=O)O)ccc1O | 82.8%
37 | COc1ccc(-c2nn(-c3ccccc3)cc2/C=C/C(=O)NNC(=O)Nc2ccc(C)cc2)cc1 | 90.5%
38 | O=C(NCCNc1nccc(-c2c(-c3cccc(O)c3)nc3sccn23)n1)c1cc(N2CCOCC2)cc(C(F)(F)F)c1 | 102%
39 | COC(=O)/C(CCC=C(C)C)=C1\[C@@H](OC(C)=O)C[C@@]2(C)[C@H]1C[C@@H](O)[C@H]1[C@@]3(C)CC[C@H](NCCO)[C@@H](C)[C@@H]3CC[C@@]12C | 96.4%
40 | Cc1ccc(O)c(NC(=O)c2cccc(Nc3ccnc(C(F)(F)F)c3)c2)c1 | -11.8% (active)
41 | CC(C)=CCC/C(C)=C/CC/C(C)=C/CC/C=C(\C)CC/C=C(\C)CCC(=O)Nc1ccn(C2OC(CO)C(O)C2(F)F)c(=O)n1 (centres undefined) | -21.3% (active)
42 | O=C(Nc1nc2cccc(-c3ccc(CN4CCS(=O)(=O)CC4)cc3)n2n1)C1CC1 | 66.4%
43 | Cc1cccc(Oc2ccc(Nc3ncnc4ccc(NC(=O)CNCCO)cc34)cc2Cl)c1 | -26.1% (active)
44 | Cc1ccc(C(=O)C2=C(O)C(=O)N(Cc3cccnc3)C2c2ccccc2F)o1 (centres undefined) | 99.7%
45 | Nc1ncnc2c1N=C(c1ccc(F)cc1)CC(c1cccc(Nc3ccnc4cc(Cl)ccc34)c1)N2 (centres undefined) | 83.6%
46 | CN(C)[C@@H]1C(=O)C(C(N)=O)=C(O)[C@@]2(O)C(=O)C3=C(O)c4c(O)cc(CN5CCc6ccccc6C5)c(Cl)c4C[C@H]3C[C@@H]12 | -64.8% (active)
47 | NS(=O)(=O)c1ccc(CCN2C(=O)C3C(C2=O)C2(Cl)C(Cl)=C(Cl)C3(Cl)C2(Cl)Cl)cc1 (centres undefined) | 78.4%
48 | O=C(Nc1ccc(OCc2nnc(-c3ccc(Cl)cc3)o2)c(F)c1)Nc1ccc(Cl)c(C(F)(F)F)c1 | -18.5% (active)
49 | COc1cc(NC(=O)C2=C(N3CCOCC3)/C(=C/c3ccc(Cl)cc3)CC2)cc(OC)c1OC | 21.6%
50 | O=C(O)CCCCCNC(=O)OCc1ccccc1 | 103%
51 | N#Cc1c(-c2ccc(F)cc2)nc(N/N=C/c2cccc(O)c2)nc1N1CCOCC1 | 47.2%
52 | CC(=O)[C@H]1CC[C@]2(C)[C@@H]1CC[C@@H]1[C@@]3(C)C/C(=C/c4cccnc4)C(=O)C(C)(C)[C@@H]3CC[C@]12C | 8.47% (active)
53 | COc1cc(NS(=O)(=O)c2ccc(N)cc2)ncn1 | 105%
54 | COc1ccc(-c2nn(-c3cccc(NC(=O)c4ccc(N5CCOCC5)c(C(F)(F)F)c4)c3)cc2-c2ccncc2)cc1Cl | 38.1%

Row | SMILES | growth
55 | CN1CCC(CNc2cc(C3(C(=O)Nc4cc(C(=O)Nc5ccc(Cl)c(C(F)(F)F)c5)ccc4F)CC3)ncn2)CC1 | -7.85% (active)
56 | CCS(=O)(=O)N[C@@H]1O[C@H](COC(C)=O)C(OC(C)=O)[C@H](OC(C)=O)C1OC(C)=O (some centres undefined) | 117%
57 | O=P(O)(O)OCC1OC(n2cnc3c(NCc4ccccc4)ncnc32)C(O)C1O (centres undefined) | 26.8%
58 | COc1ccccc1N1CCN(C(=O)c2ccc3nc(NC(=O)c4ccc(NCCc5ccccc5)c([N+](=O)[O-])c4)sc3c2)CC1 | 94.3%
59 | O=C1c2cccc3cccc(c23)C(=O)N1CCCCCCCCCCN1C(=O)c2cccc3cccc(c23)C1=O | 99.6%
60 | Brc1ccc(Oc2ccc(Nc3ncnc4onc(-c5ccccc5)c34)cc2)cc1 | 101%
61 | C=C(CN1CC=CCC1)[C@@H]1CC[C@]2(COC(C)=O)CC[C@]3(C)[C@H](CC[C@@H]4[C@@]5(C)CC[C@H](O)C(C)(C)[C@@H]5CC[C@]43C)[C@@H]12 | 102%
62 | CCN(CC)CCOC(=O)N1c2ccccc2Sc2ccccc21 | 88.1%
63 | COc1ccc2c(c1)oc1c(C)c3c(c(C)c12)C(=O)N(CCOS(C)(=O)=O)C3=O | 93.6%
64 | CN(C)CCN=c1nc2c(c(N)n1-c1ccccc1)c(=S)n(-c1ccccc1)c(=S)n2-c1ccccc1 | 36.6%
65 | COc1cccc(NC(=O)Nc2ccc(Nc3ncnc4sc5c(c34)CCN(C(=O)CCl)C5)cc2)c1 | 90%
66 | O=c1cc(CNc2cc(F)cc(F)c2)c2ccc(I)cc2[nH]1 | -32.6% (active)
67 | O=C1OCC2=C1C(c1cccc(F)c1)c1cc3c(cc1N2CCO)CCC3 (centres undefined) | -29.8% (active)
68 | COc1ccc(Nc2nc(Nc3cc(C)[nH]n3)c3cc(OC)c(OC)cc3n2)cc1 | -50.5% [20 µM] (active)
69 | COc1ccc(-c2nc(-c3nc4cc(Cl)c(Cl)cc4[nH]3)c3ccccn23)cc1 | 99.9%
70 | O=[N+]([O-])c1ccc(O)c(-c2nc3ccccc3s2)c1 | 52.8%
71 | CC(C)CCNCC(C)(C)O | 99.3%
72 | CC(C)C1CCC(C)C(C2(C#N)C(N)=NC(N)=C2C#N)C1=O (centres undefined) | 96.7%
73 | COc1ccc(-c2cnnn2-c2cc(OC)c3c(c2)OCO3)cc1 | -32% (active)
74 | O=c1c(-c2ccc3c(c2)OCO3)coc2c(CO)c(O)ccc12 | -46.9% (active)
75 | CN1CCN(c2ccc3nc(-c4cc(C(C)(C)C)c(O)c(C(C)(C)C)c4)[nH]c3c2)CC1 | 68.6%
76 | O=C(Nc1cccc(C(F)(F)F)c1)C(Cl)Cl | 94.1%
77 | [O-]/[N+](=C\c1ccc(-n2cc(Cc3ccccc3Cc3cn(-c4ccc(/C=[N+](/[O-])c5ccccc5)cc4)nn3)nn2)cc1)c1ccccc1 | 98.4%
78 | COc1cccc2c1C(=O)c1c(O)c3c(c(O)c1C2=O)C[C@@](O)(C(=O)COC(=O)c1cccnc1)C[C@@H]3OC1CC(N)C(O)C(C)O1 (some centres undefined) | -27% (active)
79 | O=c1[nH]cnc2c1ccn2C1OC(CO)C(O)C1O (centres undefined) | 34%
